BLM inh-1: blocks DNA unwinding by human BLM helicase; recombinant BLM DNA unwinding, fluorescence dequenching; Potency, µM (highest dose often 56.1 µM), for inactives: top-dose activity change, negative = inhibition, actives largely listed as inhibitors; 0.2% of 350,000 active; AID 2528;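 note: plate controls were vehicle for no effect and no enzyme for full effect; nearly all actives have a fitted effect of over 35% in size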
RECQ1 inh-1: inhibitors of human RECQ1 DNA helicase. RECQ1 DNA unwinding, red fluorescence kinetic read. P46063. Potency, µM (top dose mostly 57.3 µM), without a hit: at the highest dose activity, negative = inhibition, most hits filed as inhibitors. 0.54% of 240,000 active;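 note: plate controls were vehicle for no effect and no enzyme for full effect; nearly all actives have a fitted effect of over 30% in size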
Target sequence (P46063 whole entry, looked up): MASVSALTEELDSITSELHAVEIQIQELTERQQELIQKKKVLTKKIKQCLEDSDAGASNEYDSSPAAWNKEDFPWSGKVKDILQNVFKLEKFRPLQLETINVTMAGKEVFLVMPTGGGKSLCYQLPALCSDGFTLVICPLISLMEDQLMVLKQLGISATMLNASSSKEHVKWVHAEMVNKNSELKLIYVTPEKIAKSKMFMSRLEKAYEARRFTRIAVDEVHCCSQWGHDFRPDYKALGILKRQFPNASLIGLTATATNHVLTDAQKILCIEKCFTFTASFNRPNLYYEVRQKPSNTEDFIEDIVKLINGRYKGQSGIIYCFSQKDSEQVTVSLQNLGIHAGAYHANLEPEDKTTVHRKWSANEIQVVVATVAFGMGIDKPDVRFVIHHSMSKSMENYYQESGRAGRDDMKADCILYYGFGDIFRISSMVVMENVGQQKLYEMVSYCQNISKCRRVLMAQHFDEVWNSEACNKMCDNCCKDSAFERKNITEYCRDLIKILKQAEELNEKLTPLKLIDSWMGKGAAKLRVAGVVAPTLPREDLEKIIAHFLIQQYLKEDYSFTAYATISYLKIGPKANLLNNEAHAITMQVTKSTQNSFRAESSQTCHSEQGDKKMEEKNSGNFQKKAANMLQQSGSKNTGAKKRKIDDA
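50 nM RECQ1T1 preincubated 15 min with compound in Tris pH 8.0 buffer with MgCl2, DTT, Tween-20 and 2.5 ug/ml poly(dI-dC); started with 200 nM TAMRA/BHQ-2 forked duplex and 2 mM ATP. Unwinding read as fluorescence (525/598 nm), two reads 2 h apart.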
JMJD2E inh: inhibitors of human JMJD2E histone demethylase; B2RXH2; JMJD2E catalytic domain, FDH-coupled NADH fluorescence (FDH is formaldehyde dehydrogenase); Potency, µM (top dose mostly 57.1 µM), inactives show at the highest dose activity change, negative = inhibition, usual class: inhibitors; 1.6% of 230,000 active; AID 2147; active = well fitted inhibition curve with a large enough effect, not every such curve was filed as active; inconclusive = small, poorly fitted or top-dose-only effect, or another doubt; inactive = no such curve, though single readings can be large or run the other way;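 note: 0% = wells with enzyme and -100% = buffer wells without enzyme; nearly all actives have a fitted effect of over 50% in size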
L3MBTL1 block: inhibitors of human L3MBTL1; Q9Y468; AlphaScreen L3MBTL1–H3K9me1 peptide binding; Potency, µM (highest dose often 57.1 µM), inactives show at the highest dose activity, negative = inhibition, most hits filed as inhibitors; 0.66% of 230,000 active; AID 485360; note: nearly all actives have a fitted effect of over 60% in size
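AlphaScreen assay: L3MBTL1 (50 nM final) was preincubated 30 min at room temperature with biotinylated H3(1-15)K9me1 peptide (75 nM final), then 30 min with library compounds; streptavidin donor and nickel chelate acceptor beads (10 ug/mL final) added, 30 min dark.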
APE1 inh: blocks human APE1 abasic DNA cleavage; P27695; recombinant APE1, TAMRA/BHQ-2 abasic DNA cleavage fluorescence; Potency, µM (top dose mostly 65.8 µM), inactives show at the top dose activity change, negative = inhibition, most hits filed as inhibitors; 0.35% of 350,000 active; AID 2517;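 note: plate controls were vehicle for no effect and reference inhibitor for full effect; nearly all actives have a fitted effect of over 55% in size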
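Endonuclease cleavage of a quenched abasic-site DNA duplex (50 nM) by APE1 (0.75 nM) was tracked by TAMRA dequenching. Compounds were preincubated with enzyme 15 min at room temperature; data normalized to buffer-only and DMSO wells plus NSC13755 control.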
BLM inh-2: BLM (human) helicase inhibition, confirmation. shares compounds with BLM inh-1. BLM DNA unwinding, fluorescence quenching, biochemical. Potency, µM, without a hit: max response, negative = inhibition, hits mostly inhibitors. 40% of 220 active. AID 2585;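 note: strand separation dequenches TAMRA so unwinding raises red fluorescence; series mostly up to about 69 µM; nearly all actives have a fitted effect of over 45% in size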
RECQ1 inh conf: confirmation of human RECQ1 helicase inhibitors. shares compounds with RECQ1 inh-1. RECQ1 helicase DNA unwinding, fluorescence. Potency, µM (top dose mostly 229 µM), for the others: at the highest dose activity change, negative = inhibition, actives largely listed as inhibitors. 28% of 610 active. AID 2708; note: nearly all actives have a fitted effect of over 45% in size
RECQ1 inh-2: confirmation of human RECQ1 helicase inhibitors; shares compounds with RECQ1 inh-1; recombinant RECQ1 DNA unwinding, red fluorescence; Potency, µM (doses to about 119 µM), without a hit: at the top dose activity, negative = inhibition, actives largely listed as inhibitors; AID 504841; 15% of 1,100 active; note: nearly all actives have a fitted effect of over 50% in size
Starred values were filed as active, the others as inactive; i = inactive; ? = inconclusive; · = no result given; ! = a repeat was not active. The sample as a whole holds a higher share of hits than the screen did. Unless noted, calls come from the whole dose curve; as a rule, active = well fitted curve in the direction sought with a large enough effect; inconclusive = small, poorly fitted or top-dose-only effect, or another doubt; inactive = no such curve, though single readings can be large; an effect the other way counts as inactive or inconclusive. Unless noted, % is set by controls: 0 for no effect and ±100 for the full control effect; potency is the fitted concentration of half-maximal effect.

SMILES | BLM inh-1 | RECQ1 inh-1 | JMJD2E inh | L3MBTL1 block | APE1 inh | BLM inh-2 | others
CCOc1ccc2nc3cc(NCc4ccc(OC)cc4)ccc3c(N)c2c1 | 14µM* | · | · | · | -22% | 7.3µM*
COc1ccccc1NC(=O)c1nn(C)cc1Br | -1% | -12% | -1% | -2% | -5% | ·
COCCOC(=O)c1[nH]c2c(c1C)C(=O)CC(c1ccccc1)C2 (centres undefined) | 1% | 4% | 6% | -8% | 4% | ·
CCOc1cccc(=O)c2c(C)n(Cc3ccccc3)c(C)c12 | -7% | i | -12% | -8% | -6% | ·
CCCn1c(NC(=S)Nc2ccccc2)nc2ccccc21 | 5% | -8% | -14% | ? | 14% | ·
O=C(CSc1nnc2scc(-c3ccccc3)n12)Nc1nsc(-c2ccccc2)n1 | 20µM* | 5% | -5% | 2% | -3% | 36µM*
CSc1nc(N(C)CCO)c2sc3nc(-c4ccco4)c4c(c3c2n1)CCC4 | 20µM* | ? | ? | ? | 0% | ?
CN(C)c1ccc(-c2nc(NCc3cccnc3)c3ccccc3n2)cc1 | 16µM* | ? | ? | · | -2% | 23µM*
Cc1nc2ccc3nc(NC(=O)C4COc5ccccc5O4)sc3c2s1 (centres undefined) | -4% | -16% | ? | -5% | -7% | 4%
COC(=O)c1c(NC(=O)COC(=O)c2ccc(NC(=O)CC#N)cc2)sc2c1CCCCC2 | 32µM* | i | 5µM* | ? | 14% | ?
Cc1nc(-c2ccc(C(=O)Nc3cc(S(N)(=O)=O)ccc3C)cc2)cs1 | 7.1µM* | · | · | -7% | 29% | 6.5µM*
COc1ccc(-n2nc(C(=O)N3CCN(c4cccc(C)c4C)CC3)c3c4ccccc4n(C)c3c2=O)cc1Cl | -6% | · | · | · | · | ·
CC1=NN(c2ccccc2)C(=O)/C1=C/c1c(O)n(-c2ccc(F)c(Cl)c2)[nH]c1=O | 18µM* | -6% | -15% | -29% | -5% | 36µM*
O=C(/C=C/c1ccc(Br)cc1)c1ccc(NC(=O)c2ccco2)cc1 | -18% | 4µM* | -4% | -5% | 17% | 27µM* | RECQ1 inh conf=?;RECQ1 inh-2=?
COc1ccccc1NCCC(=O)O | 0% | i | 6% | · | 4% | ·
COc1ccc2c(c1)C(=NNC(=O)c1ccccn1)c1cc(OC)ccc1-2 | 10µM* | -5% | -1% | 2% | 11% | 29µM*
COC(=O)c1ccc([C@H]2Nc3ccc(S(=O)(=O)Nc4ccc(F)cc4)cc3[C@H]3C=CC[C@H]32)cc1 | -21% | · | · | · | · | ·
CCCCc1nc(NCCO)c(C#N)c2c1CCCC2 | -6% | -1% | ? | -12% | -8% | ·
Oc1ccc(NCc2ccccc2OCc2ccccc2F)cc1 | 28µM*! | -10% | 5µM* | ? | ? | ?
Cc1nn(Cc2c(Cl)cccc2Cl)c(C)c1C(=O)NCc1ccc(C)n1C | -5% | ? | ? | · | -4% | · | RECQ1 inh-2=-9%
CCCCn1c(=O)[nH]c2nc3cc(N)ccc3nc2c1=O | 5.6µM* | -9% | -3% | -5% | 13% | ?
CSc1nnc(-c2ccco2)c(-c2ccco2)n1 | ? | ? | ? | · | ? | · | RECQ1 inh-2=-29%
Cc1ccc(-c2nc3c(c(SCC(=O)Nc4cccc(C(=O)O)c4)n2)Cc2cccc(C)c2O3)cc1 | 4.5µM* | · | · | 5.6µM* | 1.9µM* | 14µM* | RECQ1 inh conf=6.5µM*
CCSc1ccc(-c2ccco2)nn1 | 10µM* | -22% | ? | · | 0% | ?
O=C(Nc1cccc(-c2nc3cccnc3s2)c1)C1c2ccccc2Oc2ccccc21 | 10µM* | -29% | -11% | -3% | ? | 13µM*
SMILES | BLM inh-1 | RECQ1 inh-1 | JMJD2E inh | L3MBTL1 block | APE1 inh | BLM inh-2 | others
CCN(Cc1ccccc1)C(=O)Cn1c(=O)n(-c2ccc(Cl)c(Cl)c2)c(=O)c2c(C)c(C(=O)N(C)C)sc21 | -8% | · | · | · | · | ·
Cc1cc(C(c2ccc(C)o2)c2ccc(C)o2)c(O)c([N+](=O)[O-])c1 | -10% | -14% | -21% | · | 12% | ·
O=C(Nc1ccccc1)Oc1ccc[nH]c1=O | 4.5µM* | -5% | 22µM* | · | -4% | -2%
O=c1oc(-c2ccccc2)nc2sc3c(c12)CCC3 | 14µM* | 2% | -11% | 13µM* | 1% | ?
O=C1N(CN2CCC3(CC2)OCCO3)c2ccccc2C12OCCCO2 | -3% | -2% | 2% | 3% | -1% | ·
COc1ccc(OC)c(C2CC(=O)N3CN(c4cccc(Cl)c4C)CSC3=C2C#N)c1 (centres undefined) | -6% | -5% | ? | · | 1% | ·
CC(C)N(C(=O)Nc1ccc2nsnc2c1)C(C)C | 5.6µM* | i | 1% | -76% | 4% | ?
CNC(=S)N/N=C/c1ccc(-c2cccc(C(=O)O)c2)o1 | -3% | -1% | ? | · | 1% | ·
CC(C)(C)n1nnnc1C(c1cccnc1)N1CCN(C(=O)c2ccco2)CC1 (centres undefined) | 2% | i | 5% | 37% | -9% | ·
CCC(=O)NC(c1ccco1)c1cc(Br)c2cccnc2c1O (centres undefined) | · | · | · | -22% | 7% | ·
COc1ccc(Cc2nc3ccccc3n2CC(=O)N/N=C/c2ccc(C)cc2O)cc1OC | 10µM* | 9% | -1% | -15% | -4% | ?
COc1ccccc1N1CCN(C2CCCN(C(=O)c3ccoc3C)C2)CC1 (centres undefined) | -1% | · | · | · | -2% | ·
O=C1C=C(Nc2ccc(O)cc2)C(=O)c2ccccc21 | ? | 1% | 3% | -3% | -7% | ·
CCOc1cccc(CNc2ccc(O)cc2)c1OCc1ccc(Cl)cc1 | 28µM* | -9% | -28% | ? | -11% | -11%
O=C(O)CSc1cc(C(=O)c2ccccc2O)cn2c(=O)c3c(-c4ccccc4)csc3nc12 | 28µM* | -22% | 0% | -10% | -8% | ?
O=C(CCl)Nc1ccccc1Sc1ccccc1 | 8.9µM* | 0% | -1% | · | 0% | 13µM*
Cc1ccc(N2CC(C(=O)Nc3nnc(SCC(=O)Nc4nc(C)cs4)s3)CC2=O)cc1 (centres undefined) | -3% | -7% | -1% | 6% | 2% | ·
COC(=O)C(Oc1ccc2c(-c3ccc(OC)cc3)cc(=O)oc2c1)c1ccccc1 (centres undefined) | -3% | -17% | ? | -7% | -6% | ·

Bioassay records deposited in PubChem by National Center for Advancing Translational Sciences (NCATS).
